The text below walks through data of PubChem BioAssay AID2113 (National Center for Advancing Translational Sciences (NCATS), 2009).

Molecules are shown by their SMILES. Values joined by “and” are separate entries in the source; they are usually repeats but may differ in a detail not shown here. Equal values may be shown once. Inconclusive results are not listed. Values without a mark were called inactive. Active and inactive are the calls of the source. The call rests on the fitted dose curve; in most records, active means well fitted curve in either direction with a large enough effect; inconclusive means small, poorly fitted or top-dose-only effect; inactive means no such curve, though single readings can be large or run the other way. Residues, ends and D or L forms follow the SMILES beside them.
Potency means the concentration at half of the fitted maximal effect.

The experiment concerns the target Lysosomal alpha-glucosidase (Homo sapiens) (UniProt P10253). The experiment in a line: Confirmation of Inhibitors and Activators of Human alpha-Glucosidase From Spleen Homogenate.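 On Potency: fluorescence of 4-methylumbelliferone released from a fluorogenic glucopyranoside substrate at pH 5.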 On activity change, both directions: 0% is about no effect. The settings on record: alpha-glucosidase enzyme activity; series mostly up to 60.5 µM; activity change, both directions: at the top concentration. The essentials:
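Fluorogenic assay using human spleen homogenate (1 ug) as enzyme source with 1 mM 4-methylumbelliferyl-alpha-D-glucopyranoside, pH 5.0 citrate buffer, 40 min at 37 C. 4-MU read (Ex 365/Em 440) after NaOH/glycine stop; AC50 from Hill fits.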
Regarding `CC(=O)c1ccc(N2CCN(S(=O)(=O)c3ccc4c(c3)CCCN4C(C)=O)CC2)cc1`, the “activity change, both directions” value was 1.99%.
`CCCC[C@H](NC(=O)[C@@H]1CCCN1C(=O)[C@H]1CCCN1C(=O)[C@H](Cc1ccccc1)NC(=O)[C@@H](Cc1c[nH]c2ccccc12)NC(=O)[C@H](C)NC(=O)[C@H](CCCN=C(N)N)NC(=O)OC(C)(C)C)C(N)=O` (HELM PEPTIDE1{[CC(C)(C)OC(=O)[*:2]].R.A.[dW].F.[dP].P.[Nle].[am]}$$$$V2.0): the “activity change, both directions” value was 4%.
For `O=C(c1ccccc1)N1CCN(C(=O)N(c2ccccc2)c2ccccc2)CC1`, the “activity change, both directions” value was 1.94%.
As for `CC(=O)c1ccc(N2CCN(S(=O)(=O)c3ccc4c(c3)C(Cl)(Cl)C(=O)N4)CC2)cc1`, the Potency was 32.6 µM [inhibitor] (active).
For the compound `O=C1CC(N2CCN(c3cccc(C(F)(F)F)c3)CC2)C(=O)N1c1ccc(F)cc1` (stereo unspecified), the “activity change, both directions” value was 0.41% [at 31.5 µM].
Still for that read-out and setting: in the case of `OCC1NCC(O)C(O)C1O` (stereo unspecified) it was -99.2%.
On the same count and under the same terms, in the case of `O=c1oc2ccc(Br)cc2cc1-c1nc2c(s1)CCc1ccccc1-2` it was -7.86%.
Same read-out and setting: in the case of `Cc1nc(SCC(=O)N2CCN(c3ccccc3)CC2)c2oc3ccccc3c2n1` it was 6.86%; in that of `Cc1ccc(N=Nc2c(N)nn(-c3ccccc3)c2N)cc1`, 4.65%.
Regarding `CCCN1CNc2c(c(=O)[nH]c(=S)n2CCc2ccc(OC)cc2OC)C1`, the Potency is 15.8 µM (active).
In the case of `CC(=O)Nc1ccc(S(=O)(=O)/N=C2/NC(=O)/C(=C\c3ccco3)S2)cc1`, the “activity change, both directions” value is 1.22% [at 31.5 µM].
Still for that read-out and setting: in the case of `COc1ccc(CCn2c(=S)[nH]c(=O)c3nccnc32)cc1OC` it was 5.16%; in that of `CCc1sc(-c2cc3ccc(O)cc3oc2=O)nc1-c1cc(C)ccc1C`, 8.32%; in that of `CCCN1CNc2c(c(=O)[nH]c(=S)n2CCC)C1`, -5.91%.
Same read-out and setting: the value for `O=C(c1ccc2ccccc2c1)N1CCN(S(=O)(=O)c2ccccc2)CC1` was -1.67%; that for `COCCNS(=O)(=O)c1ccc2c(c1)n(C)c(=O)n2C` was 3.34% [at 31.5 µM].
Regarding `CC(=O)c1ccc(N2CCN(S(=O)(=O)c3ccc4c(c3)CCC(=O)N4)CC2)cc1`, the “activity change, both directions” value was 2.9%.
The same measure, in the same setting: in the case of `Cc1ccccc1S(=O)(=O)N1CCOCC1` it was -0.0363%.
On the same count and under the same terms, the value for `O=C(c1cc2c(ccc3ccccc32)oc1=O)N1CCN(CCO)CC1` was 11.3% [at 31.5 µM].
As to `CCCN1CNc2c(c(=O)[nH]c(=S)n2CCc2cccc(Cl)c2Cl)C1`, the Potency is 25.1 µM (active).
As to `O=C(O)C[C@@H]1C(=O)O[C@@H]2C(COC(=O)c3cc(O)c(O)c(O)c3)O[C@@H](OC(=O)c3cc(O)c(O)c(O)c3)[C@@H](OC(=O)c3cc(O)c(O)c4c3[C@H]1[C@H](O)C(=O)O4)[C@H]2OC(=O)c1cc(O)c(O)c(O)c1` (stereo partly specified), the “activity change, both directions” value was 15.7% [at 31.5 µM].
On to `COc1ccc(/C=C/c2nnc(NC(=O)CSc3ccc(C)cc3)s2)cc1`, for which the “activity change, both directions” value is 13%.
The same measure, in the same setting: the value for `O=C(O)Cc1sc(-c2cc3ccccc3oc2=O)nc1-c1ccc(Br)cc1` was -0.847%.
Same read-out and setting: the value for `Cc1ccc(N/N=C2\CCS(=O)(=O)c3sccc32)cc1` was 1.95%; that for `N#Cc1c(-c2cccs2)cc(-c2cccnc2)nc1N` was 27.4% [at 31.5 µM].
The same measure, in the same setting: in the case of `COCCn1c(=NC(=O)c2ccc3c(c2)OCO3)c(C#N)cc2c(=O)n3cccc(C)c3nc21` it was 3.39% [at 31.5 µM]; in that of `Cc1ccc(S(=O)(=O)N2CCN(CC(=O)N/N=C\c3ccccn3)CC2)cc1`, -32.6%.
For the compound `Cc1ccc(S(=O)(=O)N2CCOCC2)cc1C`, the “activity change, both directions” value was -0.759%.
For `COc1ccc(/C=C/c2nnc(NC(=O)CSc3ccccc3)s2)cc1`, the “activity change, both directions” value is 2.85%.
Turning to `CCc1sc(-c2cc3ccc(O)cc3oc2=O)nc1-c1ccccc1`, the “activity change, both directions” value was -3.17%.
As to `CC(=O)c1ccc(N2CCN(S(=O)(=O)c3ccc4c(c3)CC(=O)N4)CC2)cc1`, the Potency was 1.03 µM [inhibitor] (active) and 520 nM [inhibitor] (active) and 2.06 µM [inhibitor] (active).
Consider `NN=C1c2cc(S(=O)(=O)NCCO)ccc2-c2ccc(S(=O)(=O)NCCO)cc21`, for which the “activity change, both directions” value is 0.552%.
Same read-out and setting: the value for `Cc1ccc(S(=O)(=O)N2CCN(C(=O)C3COc4ccccc4O3)CC2)cc1C` (stereo unspecified) was -17.9%.
Consider `COc1ccc(N2CCN(S(=O)(=O)c3ccc4c(c3)CC(=O)N4)CC2)cc1`, for which the Potency was 18.8 µM [inhibitor] (active).
For `CC(=O)N1CCN(S(=O)(=O)c2ccc3c(c2)CC(=O)N3)CC1`, the Potency is 29.8 µM [inhibitor] (active).
With `N=c1sccn1CC(=O)Nc1cc(S(=O)(=O)N2CCCC2)ccc1Cl`, the “activity change, both directions” value was 2.92%.
